# rCAG binder – r(CAG) repeat RNA binding. TO-PRO-1 dye displacement fluorescence. inhibition, % at 3 µM. 370,000 compounds, 1.3% hits. AID 651821;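 active = inhibition above the plate cutoff, the mean of all test compounds on that plate plus 3 SD, cut at about 35% in these data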;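 also: 0% = DMSO alone and 100% = 100 µM mitoxantrone as full dye displacement; higher means more dye released from RNA so lower well fluorescence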
# Myeloid diff MLP – myeloid differentiation induction; ER-HoxA9 myeloid progenitors, lysozyme-GFP differentiation, flow cytometry; calls only at 10 µM; 360,000 compounds, 1% hits; AID 624256;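 active = normalized GFP-positive differentiation at or above the plate's own cutoff, the solvent-only control mean plus 3 SD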;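 also: cells exposed to compound for four days before flow analysis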
# FAS-TE inh – FAS thioesterase (human) inhibition; P49327; recombinant FAS-TE, OMFH fluorogenic substrate, fluorescence endpoint; inhibition, % at 15 µM; 360,000 compounds, 0.67% hits; AID 602261;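 active = compounds whose normalised, plate-corrected inhibition of enzyme fluorescence in the single-dose primary screen is 50% or more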;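 also: 0% = DMSO with enzyme and 100% = substrate without enzyme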
# GRIN3A LBD mod – modulates the human NR3A ligand-binding domain; NR3A LBD differential scanning fluorimetry, Tm shift; 0% = protein alone, 100% = glycine-bound protein; Tm shift relative to glycine control, % at 25 µM; 340,000 compounds, 2.5% hits;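 active = melting temperature shift of at least 10% of the positive control shift, at one fixed dose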
# MPTP block – permeability transition pore inhibition. isolated mouse mitochondria, Ca2+ swelling absorbance, 30 min. inhibition, % at 10 µM. 360,000 compounds, 1.4% hits. AID 602449;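 active = inhibition of 50% or more, scaled per plate between neutral and stimulator controls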;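 also: 0% = DMSO wells given calcium and 100% = 1 mM EGTA wells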
# Myeloid diff CP1 – myeloid differentiation induction. shares compounds with Myeloid diff MLP. ER-HoxA9 myeloid progenitors, GFP/Mac1 double-positive flow. 2,300 compounds, 2% hits. calls only;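 active = share of green or green-and-red cells above 9 and 9% in run 1 or 4 and 3% in run 2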
# GFP autofluor – counter-screen for myeloid differentiation promoters: compound fluorescence; fluorescence response, % (concentration not given with the values); shares compounds with Myeloid diff MLP; AID 651707; ER-HoxA9 myeloid progenitors, no estrogen, GFP autofluorescence flow cytometry; vehicle wells 0%, positive control 100%; 2,300 compounds, 7.4% hits;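 active = over 5% cells positive for green fluorescent reporter, or over 2% positive for both it and APC stain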;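 also: range taken on the double positive population between DMSO and positive control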
# Numbers without * were called inactive; i = inactive; / = no result shown; + = active, no number. Compounds with a hit are over-represented: about 5.7% of the library has one in this group of screens.
SMILES,rCAG binder,Myeloid diff MLP,FAS-TE inh,GRIN3A LBD mod,MPTP block,Myeloid diff CP1,GFP autofluor
Cc1c(Cl)cccc1N=Cc1ccc([N+](=O)[O-])s1,-1,i,3,-5,2,i,0
OC1(CN2CCOCC2)C2CN3CCN(C2)CC1(c1ccccc1)C3 (centres undefined),2,+,-1,-3,0,i,0
O=C(OC12CCCN(C1)/C(=C/c1ccc(Cl)cc1)C2)C1CCCC1 (centres undefined),3,/,/,/,/,/,/
CCc1nc2ccc(C(=O)Nc3cc(-c4ccccc4)ccc3OC)cn2c1N(C)Cc1nccs1,11,+,18,/,-1,i,0
C=CCN1C(=O)C(Cc2ccc(C)cc2)S/C1=N/N=C/c1ccco1 (centres undefined),-4,/,22,0,0,i,1
C=CCN(C)CC#Cc1ccc(OC)cc1,0,/,/,/,/,/,/
Cc1cccc(N(CC(=O)NC(C)C)C(=O)CCC(=O)Nc2nccs2)c1,-9,i,-6,0,0,/,/
COCCCNC(=O)c1ccc(Cn2c(=O)c3ccccc3n(Cc3ccccc3C#N)c2=O)cc1,-4,+,-5,-1,0,i,0
S=C(Nc1ccccc1Oc1ccccc1)NC1CCCC1,-2,i,7,-1,0,/,/
CC1CC(C)CN(C(=O)COC(=O)c2ccc(S(=O)(=O)N(C)c3ccccc3)cc2)C1 (centres undefined),-1,i,32,1,1,i,0
O=C1c2ccccc2C(=O)C1c1ccc(Br)cc1,1,i,-2,-1,0,/,/
COc1cc(OC)c(C=NNC(=S)NC23CC4CC(CC(C4)C2)C3)c(OC)c1,6,i,42,-13,2,/,/
COc1cc(OC)c(OC)cc1CNCc1ccco1,0,i,-5,-2,-1,/,/
COc1cc(CN2CCN(Cc3ccc4cc(F)ccc4n3)CC2CCO)cc(OC)c1 (centres undefined),0,i,-5,1,1,i,0
COc1ccc(N2CCN(CC(=O)c3ccc(O)cc3O)CC2)cc1,6,i,-6,-1,1,/,/
CCOC(=O)Cc1csc(NS(C)(=O)=O)n1,1,i,-11,-1,0,i,0
C[C@H]1COc2cc(Br)ccc2S(=O)(=O)N1Cc1cn(CC2CCCCC2)nn1,0,/,/,/,/,/,/
COC(=O)[C@]12C[C@H](CC(=O)NCc3ccccc3)C(=O)N(Cc3ccccc3)C1=C[C@H](C1CCCC1)O[C@@H]2C,3,/,/,/,/,/,/
COCCNC(=S)N/N=C(\C)c1ccccc1O,0,i,-12,6,0,/,/
COC(=O)CSc1nnc(-c2ccc(S(=O)(=O)N3CCCCC3)cc2)o1,-4,+,3,-1,1,i,0
CCN1CCN(c2ccc(S(=O)(=O)N3CCCCC3)cc2NC(=O)/C=C/c2ccc(OC(F)F)cc2)CC1,3,i,14,-6,9,i,0
Cc1cc(NS(=O)(=O)c2ccc(NS(=O)(=O)c3ccc(Br)cc3)cc2)no1,12,i,-4,-2,-1,/,/
CN(C)c1ccc(/C=N/N=C2/NC(=O)/C(=C/c3ccc([N+](=O)[O-])cc3)S2)cc1,21,+,2,-3,37,i,95*
COc1ccc(S(=O)(=O)N[C@@H](Cc2ccc(Cl)cc2)C(=O)N2CC[C@@]3(O)CCCC[C@H]3C2)cc1,1,i,6,-1,0,i,0
COC(=O)[C@]12CCCCC=C1N(CCc1ccc(OC)c(OC)c1)C(=O)[C@H](CC(=O)NCC1CCCCC1)C2,3,i,/,/,-1,/,/
SMILES,rCAG binder,Myeloid diff MLP,FAS-TE inh,GRIN3A LBD mod,MPTP block,Myeloid diff CP1,GFP autofluor
Cc1ccc(NC(=O)CN(C)C(=O)Cn2nnc(-c3ccccc3C)n2)cc1,3,i,-1,-3,1,/,/
CCOC(=O)c1[nH]c2ccccc2c1NC(=O)c1ccc(Br)o1,-2,+,9,-1,0,i,0
Nc1nnc(N)c2ccccc12,0,+,-9,0,-1,i,0
CCCC(c1nnnn1C(C)(C)C)N1CCN(C(=O)c2ccco2)CC1 (centres undefined),0,+,-6,-1,-1,i,0
Cc1[nH]c2ccccc2c1C(=O)COC(=O)c1ccc([N+](=O)[O-])s1,2,i,38,-8,-2,i,1
O=c1c2cc(N3CCOCC3)ccc2[nH]c(=S)n1Cc1ccco1,15,i,-4,-4,2,/,/
CC(=O)OCC(=O)C1(O)CCC2C3CC(C)C4=CC(=O)C=CC4(C)C3C(O)CC21C (centres undefined),0,i,-4,/,-1,/,/
CCC(=O)Nc1cccc(C2=NOC3(C2)C[C@@H](C(N)=O)N(C(=O)c2ccccc2C(=O)c2ccccc2)C3)c1 (some centres undefined),4,i,-7,0,0,/,/
C[C@@H]1CNCCN1c1ccc(N2CCS(=O)(=O)CC2)c(C#N)c1,4,/,/,/,/,/,/
Cc1[nH]c2ccccc2c1C(=O)/C=C\c1ccccc1Cl,8,+,13,11*,9,i,1
CNS(=O)(=O)c1ccc(NC(=O)Nc2cccc(F)c2)cc1,-1,i,0,-4,0,/,/
CCC(CO)Oc1cc(NCc2ccc(Cl)cc2)c2ncn(C(C)C)c2c1 (centres undefined),-4,i,0,-5,-3,i,1
CN(C(=O)CCc1nc(-c2ccccc2F)no1)c1ccccc1,-3,i,-2,0,2,/,/
N#CC1=C(N)SC(N)=C(C#N)C1c1ccc([N+](=O)[O-])cc1,23,i,-15,-6,19,/,/
Nc1nonc1-n1nnc(C(=O)N/N=C\c2cccc(Cl)c2)c1CN1CCOCC1,4,i,-2,-6,0,/,/
Cc1ccccc1CC(=O)N1CCOCC1,-2,i,-3,-1,-2,/,/
O=C(c1ccc2c(=O)n3c(nc2c1)CCCCC3)N1CCN(c2ccc(Cl)cc2)CC1,5,i,41,-5,-2,i,0
CCOC(=O)CC1C(=O)NCCN1S(=O)(=O)c1ccc(Cl)cc1 (centres undefined),-6,+,-5,1,0,i,0
CC(C)C[C@H]1COc2cccc(F)c2S(=O)(=O)N1C,1,/,/,/,/,/,/
CCN(CC)C(=O)CSc1ncnc2c(-c3cccs3)nsc12,34,i,21,-2,0,i,1
CCn1c(-c2sc(-c3ccccc3)nc2C)n[nH]c1=S,0,+,0,2,-1,i,0
Cc1ccc(Cl)cc1N1CCN(Cc2nc3c(c(=O)[nH]c(=O)n3C)n2CCc2ccccc2)CC1,3,i,2,0,4,i,0
Cc1[nH]c(=S)[nH]c(=O)c1CCCO,-2,i,-5,-1,0,/,/
